Screens: PubChem BioAssay, several laboratories
PHOSPHO1 inh: inhibitors of human PHOSPHO1 phosphatase; Q8TCT1; recombinant PHOSPHO1, absorbance phosphatase assay; inhibition, % at 13.3 µM; actives 1.1% (n = 290,000); AID 1565; in the data active means inhibition above about 60%
SKKanGAS inh: blocks kanamycin growth of S. pyogenes SKKanGAS strain. AID 1662. actives 1.3% (n = 300,000). inhibition, % at 7.5 µM. BacTiter-Glo, 6 h;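 active means mean replicate score, as percent of positive control median, at least 50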;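 further: strain carries kanamycin resistance gene driven by streptokinase promoter and grows in 40 µg/ml kanamycin; loss of luminescence reflects streptokinase promoter inhibition or plain growth inhibition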
Platelet DG rel: modulates dense granule release in human platelets; human platelet-rich plasma, SFLLRN dense granule ATP release, luminescence; inhibition, %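 (compounds screened at 7.5 µM in platelet-rich plasma)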; actives 0.22% (n = 300,000); AID 1663;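 active means mean replicate score, as percent of positive control, at or above 50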
Rtt109 HAT inh: inhibitors of Candida albicans Rtt109/Vps75 histone acetyltransferase | purified Rtt109/Vps75, ThioGlo CoA-SH fluorescence, 4 h | inhibition, % at 34.9 µM | actives 0.16% (n = 330,000);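 active means inhibition of at least 50% in every replicate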
TPT1 inh: C. albicans TPT1 enzyme inhibition; recombinant caTPT1, FP RNA substrate dephosphorylation; inhibition, % at 5 µM; actives 0.81% (n = 300,000); AID 1962;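 active means inhibition above the mean of all tested compounds plus 3 SD, set per screening campaign, cut at about 24% in these data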
WT yeast gro inh: growth inhibition of WT yeast, mitochondrial fusion screen; mitochondrial fusion phenotypic screen, WT strain; inhibition, % at 10 µM; actives 2.1% (n = 190,000); AID 1362; in the data active means inhibition above about 58%; tested in S. cerevisiae
caTPT1 confirm: TPT1 (C. albicans) inhibition, confirmation; shares compounds with TPT1 inh; recombinant caTPT1, fluorescence polarization, RNase T1 coupled; inhibition, % at 5 µM; actives 74% (n = 2,400); AID 2149;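 active means inhibition above the primary screen limit, the mean inhibition of all tested compounds plus 3 SD, cut at about 25% in these data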
RNase T1 counter: RNase T1 inhibition in TPT1 counter-screen; actives 83% (n = 2,400); shares compounds with TPT1 inh; AID 2153; inhibition, % at 5 µM; RNase T1 cleavage, fluorescence polarization, 1536-well;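 active means inhibition above the solvent-only control well mean plus 3 SD, limit set per screening run, cut at about 23% in these data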;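 further: inhibitors block cleavage so intact labeled substrate keeps polarization high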
Target sequence (P00651 whole entry, looked up): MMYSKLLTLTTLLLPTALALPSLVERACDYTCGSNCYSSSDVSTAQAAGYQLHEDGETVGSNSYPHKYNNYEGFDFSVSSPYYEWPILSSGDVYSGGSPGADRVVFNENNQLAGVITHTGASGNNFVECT
Each line names hits and unclear results; the compound was inactive in the other large screens (follow-up assays come after a bar, where shown). Shown are actives, neighbours in structure and some others; about 3.9% of the full set was active somewhere.

CCOC(=O)c1c(/N=C/c2c(O)n(-c3cccc(C)c3)c(=O)[nH]c2=O)sc2c1CCCC2	none
CC1=C2[C@H]3OC(=O)[C@@H](C)[C@@H]3CC[C@@]2(C)C=CC1=O	none (no result: PHOSPHO1 inh, SKKanGAS inh, Platelet DG rel, WT yeast gro inh)
CC(C)N1C(=O)/C(=C/C=C/c2ccco2)C(=O)N(Cc2ccco2)C1=O	TPT1 inh 95 | caTPT1 confirm 54 | RNase T1 counter 65
COc1cc(N)c(Cl)cc1C(=O)NC1CN2CCC1CC2 (stereo unspecified)	none (no result: Rtt109 HAT inh)
O=C(Nc1ccccc1)OC1CN=C(N[N+](=O)[O-])NC1 (stereo unspecified)	none
CCOC(=O)c1sc(/N=C/c2c(O)n(-c3ccccc3)c(=O)[nH]c2=O)c(C#N)c1C	TPT1 inh 32 | caTPT1 confirm inactive | RNase T1 counter inactive
CCN(CC)c1ccc(N=Cc2c(O)n(-c3ccccc3C)c(=O)[nH]c2=O)cc1	TPT1 inh 69 | caTPT1 confirm 72 | RNase T1 counter 84
CCOc1ccc(-n2c(O)c(C=Nc3ccc(N(CC)CC)cc3)c(=O)[nH]c2=O)cc1	TPT1 inh 31 (no result: Rtt109 HAT inh) | caTPT1 confirm 42 | RNase T1 counter 56
COC(=O)C1=C(c2ccc(F)cc2F)C[C@@H]2CC[C@H]1N2C(=O)N1CCC(O)CC1	none (no result: PHOSPHO1 inh, SKKanGAS inh, Platelet DG rel, TPT1 inh, WT yeast gro inh)
COc1ccc(OC)c(C(O)C2CCCCN2)c1 (stereo unspecified)	none (no result: WT yeast gro inh)
CCN1C(=O)C(=C2C=C(C)N(Cc3ccco3)C(C)=C2)C(=O)N(CC)C1=S	none (no result: Rtt109 HAT inh)
CCC1(CCO)C(=O)NC(=S)NC1=O	none (no result: PHOSPHO1 inh, SKKanGAS inh, Platelet DG rel, TPT1 inh, WT yeast gro inh)
CCOc1ccccc1-n1c(O)c(C=Nc2ccc(N(CC)CC)cc2)c(=O)[nH]c1=O	TPT1 inh 81 | caTPT1 confirm 75 | RNase T1 counter 89
CCN(CC)c1ccc(N=Cc2c(O)n(Cc3ccccc3)c(=O)[nH]c2=O)cc1	none
COc1ccc(/C=C2/C(=O)N(Cc3ccco3)C(=O)N(C(C)C)C2=O)cc1	TPT1 inh 57 (no result: SKKanGAS inh) | caTPT1 confirm inactive | RNase T1 counter inactive
COc1cccc(N(C(C)=O)C2=NCCCS2)c1	none (no result: PHOSPHO1 inh, WT yeast gro inh)
C[C@]12CCC3C(CC[C@@H]4C[C@H](O)CC[C@]34C)C1CCC2=O (stereo partly specified)	none (no result: PHOSPHO1 inh, SKKanGAS inh, Platelet DG rel, TPT1 inh, WT yeast gro inh)
CCN1C(=O)C(=C/C=C/c2ccco2)C(=O)N(CC)C1=S	TPT1 inh 81 (no result: SKKanGAS inh) | caTPT1 confirm 100 | RNase T1 counter 104
N=C1c2ccccc2CN1c1ncccn1	none
CCN(CC)c1ccc(N=Cc2c(O)n(-c3ccccc3)c(=O)[nH]c2=O)cc1	TPT1 inh 39 (no result: WT yeast gro inh) | caTPT1 confirm 59 | RNase T1 counter 71
